Laboratory results from publication PMC7862700, “An all-to-all approach to the identification of sequence-specific readers for epigenetic DNA modifications on cytosine”.

Columns and labels:
Test in all cases: DAPPL (digital affinity profiling via proximity ligation, sequencing); 10 mM Tris-HCl pH 7.5, 50 mM NaCl, 1 mM DTT, 4% glycerol, room temperature, 30 min; GST-TFs on glutathione beads, 16-mer random dsDNA library, 0.1% formaldehyde crosslink after washing; high values mean tight binding
Conditions in all cases: protein: recombinant; tags: N-terminal GST; dsDNA, one strand shown
FLI1 = biological target: T1, FLI1 (Homo sapiens, UniProt Q01543 1-452)
T1 sequence: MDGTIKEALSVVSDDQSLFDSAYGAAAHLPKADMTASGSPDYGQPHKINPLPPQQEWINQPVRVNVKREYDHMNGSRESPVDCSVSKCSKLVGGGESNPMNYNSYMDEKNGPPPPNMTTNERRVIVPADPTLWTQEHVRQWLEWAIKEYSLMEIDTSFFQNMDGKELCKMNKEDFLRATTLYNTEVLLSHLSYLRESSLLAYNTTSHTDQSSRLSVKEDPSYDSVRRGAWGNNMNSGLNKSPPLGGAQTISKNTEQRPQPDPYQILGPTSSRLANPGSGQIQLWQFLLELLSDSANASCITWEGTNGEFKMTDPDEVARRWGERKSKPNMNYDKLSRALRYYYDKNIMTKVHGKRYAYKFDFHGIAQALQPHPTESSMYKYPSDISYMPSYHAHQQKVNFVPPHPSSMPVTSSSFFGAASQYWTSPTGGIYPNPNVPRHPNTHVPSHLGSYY
Procedure, shortened: (§1)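 Human transcription factors fused to GST were expressed in yeast, captured on glutathione beads, given DNA barcodes and pooled with a GST-only negative control. Pools were incubated with 200 nmole of a 16-mer random double-stranded DNA library in Tris/NaCl/DTT/glycerol buffer at room temperature for 30 min. They were then washed, crosslinked with 0.1% formaldehyde, proximity-ligated (BsaI/T4 ligase, 1 h, 37 °C), PCR-amplified and sequenced on an Illumina NextSeq500. Binding signal is each 6-mer's read frequency for a factor divided by its frequency for the GST control.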

ELK1 = biological target: T2, ELK1 (Homo sapiens, UniProt P19419 1-428)
T2 sequence: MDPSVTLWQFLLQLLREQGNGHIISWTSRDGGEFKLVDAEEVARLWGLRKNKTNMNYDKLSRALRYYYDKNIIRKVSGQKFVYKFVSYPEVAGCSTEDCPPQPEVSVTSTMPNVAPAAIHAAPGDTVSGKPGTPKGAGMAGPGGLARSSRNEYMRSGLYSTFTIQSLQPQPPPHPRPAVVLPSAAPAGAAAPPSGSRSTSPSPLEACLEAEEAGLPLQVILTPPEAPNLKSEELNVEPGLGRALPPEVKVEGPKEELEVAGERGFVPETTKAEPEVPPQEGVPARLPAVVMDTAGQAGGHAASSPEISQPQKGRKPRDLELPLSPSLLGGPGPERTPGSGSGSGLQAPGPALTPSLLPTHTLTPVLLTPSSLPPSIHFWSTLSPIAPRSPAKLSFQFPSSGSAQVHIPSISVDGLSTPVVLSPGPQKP
Procedure, shortened: as §1

ERG = biological target: T3, ERG (Homo sapiens, UniProt P11308 1-479)
T3 sequence: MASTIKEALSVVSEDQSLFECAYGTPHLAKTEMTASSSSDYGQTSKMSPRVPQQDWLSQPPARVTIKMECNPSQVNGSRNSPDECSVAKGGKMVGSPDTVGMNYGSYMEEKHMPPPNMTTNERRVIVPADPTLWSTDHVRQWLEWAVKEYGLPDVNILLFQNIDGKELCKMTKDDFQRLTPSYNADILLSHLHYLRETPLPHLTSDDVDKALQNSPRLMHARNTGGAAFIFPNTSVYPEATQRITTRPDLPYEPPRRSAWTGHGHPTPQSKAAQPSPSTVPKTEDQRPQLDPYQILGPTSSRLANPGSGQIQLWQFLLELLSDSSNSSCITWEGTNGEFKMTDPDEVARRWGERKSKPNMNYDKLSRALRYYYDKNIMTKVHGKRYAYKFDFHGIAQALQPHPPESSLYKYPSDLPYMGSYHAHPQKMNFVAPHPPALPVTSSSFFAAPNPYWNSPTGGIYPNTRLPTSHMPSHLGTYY
Procedure, shortened: as §1

ELF1 = ELF1 (Homo sapiens, UniProt P32519 1-619)
Procedure, shortened: as §1

EHF = biological target: T4, EHF (Homo sapiens, UniProt Q9NZC4 1-300)
T4 sequence: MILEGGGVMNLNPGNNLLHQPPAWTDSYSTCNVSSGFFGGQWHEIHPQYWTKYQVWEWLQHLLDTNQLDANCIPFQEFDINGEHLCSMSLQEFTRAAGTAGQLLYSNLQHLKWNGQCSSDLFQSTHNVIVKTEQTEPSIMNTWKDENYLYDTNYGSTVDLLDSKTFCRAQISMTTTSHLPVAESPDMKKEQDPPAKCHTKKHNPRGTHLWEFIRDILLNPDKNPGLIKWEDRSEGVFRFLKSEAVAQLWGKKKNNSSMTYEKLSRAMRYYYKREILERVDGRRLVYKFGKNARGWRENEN
Procedure, shortened: as §1

SPIB = SPIB (Homo sapiens, UniProt Q01892 1-262)
Procedure, shortened: as §1

ELK3 = biological target: T5, ELK3 (Homo sapiens, UniProt P41970 1-407)
T5 sequence: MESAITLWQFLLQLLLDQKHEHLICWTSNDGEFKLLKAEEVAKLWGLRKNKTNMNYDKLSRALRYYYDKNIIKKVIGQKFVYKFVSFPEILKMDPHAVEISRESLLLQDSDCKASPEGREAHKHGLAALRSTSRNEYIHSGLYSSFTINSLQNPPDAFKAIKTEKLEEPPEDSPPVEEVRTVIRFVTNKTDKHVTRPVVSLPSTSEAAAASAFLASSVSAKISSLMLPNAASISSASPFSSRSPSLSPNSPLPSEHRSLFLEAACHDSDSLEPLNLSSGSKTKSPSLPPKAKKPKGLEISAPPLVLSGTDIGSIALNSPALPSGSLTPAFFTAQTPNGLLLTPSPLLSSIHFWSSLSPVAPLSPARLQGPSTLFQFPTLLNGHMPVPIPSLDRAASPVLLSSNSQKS
Procedure, shortened: as §1

SPIC = biological target: T6, SPIC (Homo sapiens, UniProt Q8N5J4 1-248)
T6 sequence: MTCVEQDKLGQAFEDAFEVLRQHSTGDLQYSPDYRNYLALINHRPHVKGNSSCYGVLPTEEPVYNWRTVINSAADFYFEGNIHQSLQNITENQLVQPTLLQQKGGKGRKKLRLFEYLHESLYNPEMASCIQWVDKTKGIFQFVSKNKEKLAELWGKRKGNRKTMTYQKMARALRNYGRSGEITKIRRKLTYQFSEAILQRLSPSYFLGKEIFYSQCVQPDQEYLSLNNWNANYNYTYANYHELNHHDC
Procedure, shortened: as §1

ELF4 = ELF4 (Homo sapiens, UniProt Q99607 1-663)
Procedure, shortened: as §1

ELK4 = biological target: T7, ELK4 (Homo sapiens, UniProt P28324-2 1-405)
T7 sequence: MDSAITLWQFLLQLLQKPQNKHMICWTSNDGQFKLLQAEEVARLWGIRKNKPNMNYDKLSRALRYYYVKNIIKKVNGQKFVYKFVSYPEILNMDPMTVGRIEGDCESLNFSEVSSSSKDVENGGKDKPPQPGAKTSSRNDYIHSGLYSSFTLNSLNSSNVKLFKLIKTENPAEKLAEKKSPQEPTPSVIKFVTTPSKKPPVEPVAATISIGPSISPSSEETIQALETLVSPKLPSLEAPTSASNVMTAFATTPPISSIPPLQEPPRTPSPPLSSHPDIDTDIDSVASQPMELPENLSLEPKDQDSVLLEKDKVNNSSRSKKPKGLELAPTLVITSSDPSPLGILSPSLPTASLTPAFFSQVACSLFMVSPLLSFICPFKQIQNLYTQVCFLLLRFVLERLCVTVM
Procedure, shortened: as §1

ETV1 = ETV1 (Homo sapiens, UniProt P50549 1-477)
Procedure, shortened: as §1

ERF = biological target: T8, ERF (Homo sapiens, UniProt P50548 1-548)
T8 sequence: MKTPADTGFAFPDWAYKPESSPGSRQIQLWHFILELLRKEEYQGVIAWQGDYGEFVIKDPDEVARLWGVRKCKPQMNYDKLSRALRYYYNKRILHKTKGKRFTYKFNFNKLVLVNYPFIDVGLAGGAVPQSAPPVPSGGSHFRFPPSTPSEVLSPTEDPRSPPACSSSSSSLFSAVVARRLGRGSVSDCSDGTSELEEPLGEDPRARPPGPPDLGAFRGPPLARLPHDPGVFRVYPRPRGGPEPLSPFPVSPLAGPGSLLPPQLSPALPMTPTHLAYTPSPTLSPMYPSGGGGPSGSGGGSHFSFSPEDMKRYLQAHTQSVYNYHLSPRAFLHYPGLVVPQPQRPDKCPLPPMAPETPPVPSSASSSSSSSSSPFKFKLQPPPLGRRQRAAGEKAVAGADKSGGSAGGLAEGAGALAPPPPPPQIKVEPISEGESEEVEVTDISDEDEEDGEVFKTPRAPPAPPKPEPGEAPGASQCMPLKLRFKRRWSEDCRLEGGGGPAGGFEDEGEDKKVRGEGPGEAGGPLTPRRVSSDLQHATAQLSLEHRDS
Procedure, shortened: as §1

ETV3L = biological target: T9, ETV3L (Homo sapiens, UniProt Q6ZN32 1-361)
T9 sequence: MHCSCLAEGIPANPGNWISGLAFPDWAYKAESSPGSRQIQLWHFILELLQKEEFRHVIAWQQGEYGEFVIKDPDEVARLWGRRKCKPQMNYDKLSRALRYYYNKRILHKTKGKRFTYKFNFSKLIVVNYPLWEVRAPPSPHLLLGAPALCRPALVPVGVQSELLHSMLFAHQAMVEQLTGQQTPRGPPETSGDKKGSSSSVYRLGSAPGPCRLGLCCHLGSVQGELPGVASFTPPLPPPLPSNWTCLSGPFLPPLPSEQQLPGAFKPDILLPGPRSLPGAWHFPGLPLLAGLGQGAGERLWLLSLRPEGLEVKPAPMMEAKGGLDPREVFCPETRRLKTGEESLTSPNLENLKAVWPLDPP
Procedure, shortened: as §1

ETS2 = biological target: T10, ETS2 (Homo sapiens, UniProt P15036 1-469)
T10 sequence: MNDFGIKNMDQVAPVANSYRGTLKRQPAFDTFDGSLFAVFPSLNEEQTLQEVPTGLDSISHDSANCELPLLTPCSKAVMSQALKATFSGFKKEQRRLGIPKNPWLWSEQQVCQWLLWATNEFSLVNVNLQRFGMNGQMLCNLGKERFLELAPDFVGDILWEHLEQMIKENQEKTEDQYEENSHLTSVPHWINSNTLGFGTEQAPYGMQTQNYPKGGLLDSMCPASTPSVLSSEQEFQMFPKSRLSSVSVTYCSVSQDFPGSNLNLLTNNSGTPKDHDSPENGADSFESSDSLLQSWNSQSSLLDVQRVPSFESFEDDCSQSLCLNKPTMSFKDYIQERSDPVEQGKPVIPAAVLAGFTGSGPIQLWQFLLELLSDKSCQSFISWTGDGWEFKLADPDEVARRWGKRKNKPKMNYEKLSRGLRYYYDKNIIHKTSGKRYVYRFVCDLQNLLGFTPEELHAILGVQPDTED
Procedure, shortened: as §1

ETV6 = ETV6 (Homo sapiens, UniProt P41212 1-452)
Procedure, shortened: as §1

Chain of ETV6 (P41212 whole entry): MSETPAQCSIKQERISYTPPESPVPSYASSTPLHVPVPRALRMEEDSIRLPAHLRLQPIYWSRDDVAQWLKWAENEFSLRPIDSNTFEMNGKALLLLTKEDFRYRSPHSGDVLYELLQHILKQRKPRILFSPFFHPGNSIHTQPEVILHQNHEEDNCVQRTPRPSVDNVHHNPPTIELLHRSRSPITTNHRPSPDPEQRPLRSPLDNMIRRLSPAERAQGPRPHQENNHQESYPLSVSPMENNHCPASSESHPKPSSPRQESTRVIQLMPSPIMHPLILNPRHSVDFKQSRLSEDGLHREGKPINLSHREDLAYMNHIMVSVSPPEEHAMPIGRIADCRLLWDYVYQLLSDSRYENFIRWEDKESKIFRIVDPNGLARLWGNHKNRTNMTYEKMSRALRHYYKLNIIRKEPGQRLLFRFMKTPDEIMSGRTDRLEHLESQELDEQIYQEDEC
Chain of ETV1 (P50549 whole entry): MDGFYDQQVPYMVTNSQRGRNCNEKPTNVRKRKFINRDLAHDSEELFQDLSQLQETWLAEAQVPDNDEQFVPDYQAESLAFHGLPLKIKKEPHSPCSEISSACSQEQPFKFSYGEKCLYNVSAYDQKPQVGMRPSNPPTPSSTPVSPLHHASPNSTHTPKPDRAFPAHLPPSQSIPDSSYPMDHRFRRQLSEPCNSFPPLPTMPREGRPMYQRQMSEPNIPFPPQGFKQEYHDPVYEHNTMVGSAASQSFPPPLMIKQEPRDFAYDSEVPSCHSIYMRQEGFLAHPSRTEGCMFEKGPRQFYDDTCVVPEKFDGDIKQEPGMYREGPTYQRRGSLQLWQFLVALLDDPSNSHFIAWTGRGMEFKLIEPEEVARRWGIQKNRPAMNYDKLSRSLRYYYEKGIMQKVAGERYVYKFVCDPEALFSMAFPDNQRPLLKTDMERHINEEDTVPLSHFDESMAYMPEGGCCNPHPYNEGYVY
Chain of ELF4 (Q99607 whole entry): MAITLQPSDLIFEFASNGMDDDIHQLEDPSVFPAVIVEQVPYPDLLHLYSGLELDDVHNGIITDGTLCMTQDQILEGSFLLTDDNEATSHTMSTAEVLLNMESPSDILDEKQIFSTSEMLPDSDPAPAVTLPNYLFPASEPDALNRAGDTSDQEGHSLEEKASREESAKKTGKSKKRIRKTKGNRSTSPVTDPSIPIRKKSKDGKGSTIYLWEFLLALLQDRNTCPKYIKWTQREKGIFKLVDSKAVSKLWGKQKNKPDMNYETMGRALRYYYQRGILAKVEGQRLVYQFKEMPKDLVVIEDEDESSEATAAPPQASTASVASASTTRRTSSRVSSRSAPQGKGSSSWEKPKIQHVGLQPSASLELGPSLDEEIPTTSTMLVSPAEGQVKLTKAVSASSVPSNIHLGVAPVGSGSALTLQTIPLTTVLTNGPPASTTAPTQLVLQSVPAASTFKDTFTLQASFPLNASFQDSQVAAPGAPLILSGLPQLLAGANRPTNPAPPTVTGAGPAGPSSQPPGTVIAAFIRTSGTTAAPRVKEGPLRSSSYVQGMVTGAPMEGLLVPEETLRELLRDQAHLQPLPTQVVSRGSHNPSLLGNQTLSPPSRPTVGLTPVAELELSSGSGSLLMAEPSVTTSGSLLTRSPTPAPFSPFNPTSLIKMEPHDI
Chain of ELF1 (P32519 whole entry): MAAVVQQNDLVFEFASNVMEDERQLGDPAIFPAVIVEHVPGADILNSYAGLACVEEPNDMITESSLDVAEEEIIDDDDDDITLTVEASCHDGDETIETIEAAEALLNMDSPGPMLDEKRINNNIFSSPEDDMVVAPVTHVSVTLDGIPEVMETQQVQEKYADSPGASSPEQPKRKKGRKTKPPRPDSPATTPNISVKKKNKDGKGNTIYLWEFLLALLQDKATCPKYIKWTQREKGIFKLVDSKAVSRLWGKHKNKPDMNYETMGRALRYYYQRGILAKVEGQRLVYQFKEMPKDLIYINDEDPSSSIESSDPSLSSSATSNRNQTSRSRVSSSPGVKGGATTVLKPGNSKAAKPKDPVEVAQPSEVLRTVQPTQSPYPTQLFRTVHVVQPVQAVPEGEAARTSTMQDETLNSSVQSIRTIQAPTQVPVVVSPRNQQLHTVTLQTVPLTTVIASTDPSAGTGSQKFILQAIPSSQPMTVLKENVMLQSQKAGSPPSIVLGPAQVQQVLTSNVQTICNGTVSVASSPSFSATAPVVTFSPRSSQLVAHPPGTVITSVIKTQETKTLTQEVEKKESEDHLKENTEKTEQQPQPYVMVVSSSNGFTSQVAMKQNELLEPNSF
Chain of SPIB (Q01892 whole entry): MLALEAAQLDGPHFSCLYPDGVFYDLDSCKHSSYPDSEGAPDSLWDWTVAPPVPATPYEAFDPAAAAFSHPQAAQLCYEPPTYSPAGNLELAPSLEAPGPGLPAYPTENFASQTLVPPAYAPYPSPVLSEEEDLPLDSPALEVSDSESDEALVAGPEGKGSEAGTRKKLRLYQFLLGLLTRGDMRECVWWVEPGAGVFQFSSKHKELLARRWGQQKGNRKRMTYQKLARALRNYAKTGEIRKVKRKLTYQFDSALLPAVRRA

**Q.** How did the binding signal (FLI1) turn out when TGGTTG was run?
**A.** 1.04 fold enrichment (6-mer frequency, TF over GST control)

**Q.** What about the binding signal (ELK1) of the same sequence?
**A.** 1.02 fold enrichment (6-mer frequency, TF over GST control)

**Q.** What about the binding signal (ERG) of the same sequence?
**A.** 1.01 fold enrichment (6-mer frequency, TF over GST control)

**Q.** And the binding signal (ELF1)?
**A.** 1.02 fold enrichment (6-mer frequency, TF over GST control)

**Q.** What about the binding signal (EHF) of the same sequence?
**A.** 1.02 fold enrichment (6-mer frequency, TF over GST control)

**Q.** And the binding signal (SPIB)?
**A.** 1.08 fold enrichment (6-mer frequency, TF over GST control)

**Q.** And the binding signal (ELK3)?
**A.** 1.03 fold enrichment (6-mer frequency, TF over GST control)

**Q.** What about the binding signal (SPIC) of the same sequence?
**A.** 1.08 fold enrichment (6-mer frequency, TF over GST control)

**Q.** What about the binding signal (ELF4) of the same sequence?
**A.** 1.03 fold enrichment (6-mer frequency, TF over GST control)

**Q.** What about the binding signal (ELK4) of the same sequence?
**A.** 1.09 fold enrichment (6-mer frequency, TF over GST control)

**Q.** What about the binding signal (ETV1) of the same sequence?
**A.** 1.05 fold enrichment (6-mer frequency, TF over GST control)

**Q.** And the binding signal (ERF)?
**A.** 1.1 fold enrichment (6-mer frequency, TF over GST control)

**Q.** And the binding signal (ETV3L)?
**A.** 1.03 fold enrichment (6-mer frequency, TF over GST control)

**Q.** And the binding signal (ETS2)?
**A.** 1.08 fold enrichment (6-mer frequency, TF over GST control)

**Q.** And the binding signal (ETV6)?
**A.** 1 fold enrichment (6-mer frequency, TF over GST control)
